{
  "source": "PubChem BioAssay (EPA / NIEHS)",
  "note": "Inconclusive results are not listed. Calls of active or inactive are those of the source. How the source made its calls: active means hit-call score of the fitted dose curve at least 0.9, where 1 is the maximum; inconclusive means response in the unintended direction; inactive means score below 0.9.",
  "data": [
    {"experiment": "ACEA_ER_AUC_viability: ACEA Biosciences xCELLigence Real-Time Cell Analysis on Estrogen Receptor Agonism for Viability (AID 2283782);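 further: continuous compound exposure with impedance area under curve over 80 h; hit means loss of impedance signal meaning reduced cell growth or viability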", "procedure,_shortened": "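T47D cells preconditioned in phenol red-free RPMI with charcoal-stripped FBS, then dosed with 8-point 1:4 series from 100 uM (up to 0.5% DMSO). Impedance monitored up to ~80 h; area-under-curve loss versus DMSO taken as viability.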", "values": [
      {"smiles": "CCc1occc(=O)c1O", "outcome": "inactive"},
      {"smiles": "CCCCCCCCCC[N+](C)(CCCCCCCCCC)CCC[Si](OC)(OC)OC", "AC50": "17 µM (active)"},
      {"smiles": "CCOC(=O)/C=C\\C(=O)OCC", "AC50": "82.6 µM (active)"},
      {"smiles": "O=C(O)C1CCC(C(=O)O)CC1", "note": "(centres undefined)", "outcome": "inactive"},
      {"smiles": "CC(C)C(=O)OCCOc1ccccc1", "outcome": "inactive"},
      {"smiles": "CCCCOCCOCCOC(C)=O", "outcome": "inactive"},
      {"smiles": "CC(C)[N+](C)(CCOC(=O)C1c2ccccc2Oc2ccccc21)C(C)C", "outcome": "inactive"},
      {"smiles": "CCCCC1CCC(=O)O1", "note": "(centres undefined)", "AC50": "60.6 µM (active)"},
      {"smiles": "CC(C)(C)N", "outcome": "inactive"},
      {"smiles": "O=C1c2ccccc2C(=O)c2cc(S(=O)(=O)O)ccc21", "outcome": "inactive"},
      {"smiles": "Cc1noc(NS(=O)(=O)c2ccc(N)cc2)c1C", "outcome": "inactive"},
      {"smiles": "CCCCCCCCCCCC(=O)N(C)CC(=O)O", "outcome": "inactive"},
      {"smiles": "C=CCOC(=O)c1ccc(C(=O)OCC=C)c(C(=O)OCC=C)c1", "outcome": "inactive"},
      {"smiles": "CC1C(C)(C)C2=C(C(=O)CCC2)C1(C)C", "note": "(centres undefined)", "outcome": "inactive"},
      {"smiles": "CC(=O)OCC=C(C)C", "outcome": "inactive"},
      {"smiles": "CC1=NN(c2ccc(S(=O)(=O)O)cc2)C(=O)C1N=Nc1ccccc1", "note": "(centres undefined)", "outcome": "inactive"},
      {"smiles": "Cn1ccnc1", "outcome": "inactive"},
      {"smiles": "CC(C)c1ccc2ncccc2c1", "outcome": "inactive"},
      {"smiles": "CCCc1ccc(O)c(OC)c1", "outcome": "inactive"},
      {"smiles": "COC(=O)c1ccc(C(=O)OC)c(C(=O)OC)c1", "AC50": "69.6 µM (active)"},
      {"smiles": "CCCCOC(=O)CCC(C)=O", "outcome": "inactive"},
      {"smiles": "CCC(C)C(=O)OCCc1ccccc1", "note": "(centres undefined)", "outcome": "inactive"},
      {"smiles": "CC/C=C\\CCOC(=O)c1ccccc1O", "AC50": "72.7 µM (active)"},
      {"smiles": "CCC(C)(O)CCCC(C)C", "note": "(centres undefined)", "outcome": "inactive"},
      {"smiles": "c1ccc2sc(SSN3CCOCC3)nc2c1", "AC50": "84.8 µM (active)"},
      {"smiles": "CC(=O)OC1CCCCC1", "AC50": "40.3 µM (active)"},
      {"smiles": "CCCCC/C=C\\C/C=C\\CCCCCCCC(=O)O", "AC50": "81.4 µM (active)"},
      {"smiles": "O=C(O)CCCC(=O)O", "outcome": "inactive"},
      {"smiles": "C=CC(=O)NC(C)(C)C", "outcome": "inactive"},
      {"smiles": "CC1(C)CCC[C@]2(C)[C@H]3CC(=O)O[C@]3(C)CC[C@@H]12", "outcome": "inactive"},
      {"smiles": "CCOC(=O)c1ccc(C)cc1", "outcome": "inactive"},
      {"smiles": "O=C1CCCCCCCCCCC1", "outcome": "inactive"},
      {"smiles": "O=C(C=Cc1ccccc1)OCCc1ccccc1", "AC50": "58 µM (active)"},
      {"smiles": "CC1(C)CC(O)CC(C)(C)N1[O]", "outcome": "inactive"}
    ]}
  ]
}
